Bioassay records as filed in PubChem BioAssay.
NLRP3 yeast inh = blocks the NALP3 inflammasome reconstituted in yeast | Yeast reconstituted NLRP3/ASC/caspase-1, beta-gal luminescence, 24 h | inhibition, % at 10 µM | hit rate 0.39% among 330,000 | AID 2825;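 active = inhibition of 50% or more; inactive = inhibition below 50%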
NALP1 yeast inh = inhibitors of NALP1 inflammasome in yeast; S. cerevisiae NALP1/ASC/caspase-1 growth, X-gal OD620, 72 h; inhibition, % at 10 µM; hit rate 0.61% among 280,000; AID 2071; in the data active = inhibition mostly above about 24%, no sharp cut-off; inactive = mostly below about 32%
TIM10 inh = growth inhibitors of TIM10 yeast strain. S. cerevisiae TIM10 strain growth, BacTiter-Glo luminescence, 24 h. inhibition, % at 10 µM. hit rate 1.4% among 330,000;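 active = inhibition of 40% or more at the single tested concentration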;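 also: wild-type TIM10 isogenic control strain grown at permissive 25 °C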
tim10-1 inh = tim10-1 yeast growth inhibition; hit rate 2.2% among 330,000; S. cerevisiae tim10-1 ts strain growth, BacTiter-Glo, 24 h; inhibition, % at 20 µM; AID 463190;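 active = inhibition of at least 40%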;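 also: mutant grown at 25 °C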
tim23-1 inh = tim23-1 yeast growth inhibition | S. cerevisiae tim23-1 growth, BacTiter-Glo luminescence, 24 h | inhibition, % at 20 µM | hit rate 1.3% among 330,000;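 active = growth inhibition of the mutant yeast at or above 50%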;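 also: temperature-sensitive mutant grown at 25 °C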
tim10 confirm = TIM10 yeast growth inhibition, confirmed; shares compounds with TIM10 inh; inhibition, % at 10 µM; S. cerevisiae tim10 strain growth, BacTiter-Glo luminescence, 24 h; hit rate 63% among 4,600; AID 463215;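 active = inhibition of yeast growth at or above a set limit in either of two replicates at 10 µM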; also: this counterscreen used the strain with wild-type TIM10
Hits are given with their value. Hits are enriched below; roughly 4% of the tested compounds scored in any of these assays.

What do the screens show for `CCN1CCN(C(=O)/C=C/c2ccc(C)o2)CC1`?
NLRP3 yeast inh: inactive; NALP1 yeast inh: inactive; TIM10 inh: inactive; tim10-1 inh: inactive; tim23-1 inh: inactive

Results for S=c1[nH]nc(Cn2cnc3ccccc32)n1-c1ccccc1Cl ?
NLRP3 yeast inh: inactive; NALP1 yeast inh: inactive; TIM10 inh: inactive; tim10-1 inh: inactive; tim23-1 inh: inactive

What do the screens show for `CC1CCc2nc(NC(=O)C3CC3)sc2C1` (centres undefined)?
NLRP3 yeast inh: inactive; NALP1 yeast inh: inactive; TIM10 inh: inactive; tim10-1 inh: inactive; tim23-1 inh: inactive

How did Cc1ccc(C(c2nnnn2C2CCCC2)N2CCN(c3nc4ccccc4s3)CC2)cc1 (centres undefined) do in these assays?
NLRP3 yeast inh: inactive; TIM10 inh: 56.5; tim10-1 inh: inactive; tim23-1 inh: inactive; tim10 confirm: inactive

Results for O=[N+]([O-])c1cccc(/C=C/c2nc3ccc([N+](=O)[O-])cc3[nH]2)c1 ?
NLRP3 yeast inh: inactive; NALP1 yeast inh: inactive; TIM10 inh: 54; tim10-1 inh: inactive; tim23-1 inh: inactive; tim10 confirm: 58

How did COC(=O)c1ccc(C(=O)N(Cc2ccccc2)c2ccccc2)cc1 do in these assays?
NLRP3 yeast inh: inactive; NALP1 yeast inh: inactive; TIM10 inh: 46; tim10-1 inh: inactive; tim23-1 inh: inactive; tim10 confirm: inactive

How did CCOC(=O)c1cc2cc3ccccc3cc2[nH]1 do in these assays?
NLRP3 yeast inh: inactive; NALP1 yeast inh: inactive; TIM10 inh: 43; tim10-1 inh: inactive; tim23-1 inh: inactive; tim10 confirm: inactive

Results for CCN(CC)CCNC(=O)c1cc2c(s1)-c1ccccc1SC2 ?
NLRP3 yeast inh: inactive; NALP1 yeast inh: inactive; TIM10 inh: inactive; tim10-1 inh: inactive; tim23-1 inh: inactive

Results for COc1cc2nc(N3CCNCC3)nc(N)c2cc1OC ?
NLRP3 yeast inh: inactive; NALP1 yeast inh: inactive; TIM10 inh: inactive; tim10-1 inh: inactive; tim23-1 inh: inactive

How did Cc1cccc(-n2c(C)c(-c3ccccc3)[nH]c2=S)c1 do in these assays?
NLRP3 yeast inh: inactive; NALP1 yeast inh: inactive; TIM10 inh: 43; tim10-1 inh: inactive; tim23-1 inh: inactive; tim10 confirm: 38

What do the screens show for `Cc1nnc(N=c2ssnc2Cl)o1`?
NLRP3 yeast inh: inactive; TIM10 inh: inactive; tim10-1 inh: inactive; tim23-1 inh: inactive

What do the screens show for `O=C(CCSc1nc(-c2ccco2)cc(C(F)(F)F)n1)N1CCN(c2ccccn2)CC1`?
NLRP3 yeast inh: inactive; NALP1 yeast inh: inactive; TIM10 inh: 40.3; tim10-1 inh: inactive; tim23-1 inh: inactive; tim10 confirm: 32.2

How did CC(C)(C)C1CCC(=NNC(=S)Nc2cccnc2)CC1 (centres undefined) do in these assays?
NLRP3 yeast inh: inactive; NALP1 yeast inh: inactive; TIM10 inh: 44; tim10-1 inh: inactive; tim23-1 inh: inactive; tim10 confirm: 35

What do the screens show for `COc1cccc(/C=N/NC(=O)c2cc(-c3ccccn3)nc3ccccc23)c1O`?
NLRP3 yeast inh: inactive; TIM10 inh: 45; tim10-1 inh: inactive; tim23-1 inh: inactive; tim10 confirm: inactive

What do the screens show for `CCOc1ccccc1NC(=O)c1c(NC(=O)CCC(=O)O)sc2c1CCCCC2`?
NLRP3 yeast inh: inactive; NALP1 yeast inh: inactive; TIM10 inh: inactive; tim10-1 inh: inactive; tim23-1 inh: inactive

How did Cc1[nH]nc2ncc(C(=O)c3cc(Cl)cc(Cl)c3O)cc12 do in these assays?
NLRP3 yeast inh: inactive; NALP1 yeast inh: inactive; TIM10 inh: 63; tim10-1 inh: inactive; tim23-1 inh: inactive; tim10 confirm: 31

How did CC1CCCCN1Cc1c(O)ccc2c(=O)c(-c3nc4ccccc4s3)c(N)oc12 (centres undefined) do in these assays?
NLRP3 yeast inh: inactive; NALP1 yeast inh: inactive; TIM10 inh: 42; tim10-1 inh: inactive; tim23-1 inh: inactive; tim10 confirm: inactive

How did COC(=O)C1=C(C)N(c2ccc(C)c(C)c2)/C(=C/c2cccs2)C1=O do in these assays?
NLRP3 yeast inh: inactive; NALP1 yeast inh: inactive; TIM10 inh: 50; tim10-1 inh: inactive; tim23-1 inh: inactive; tim10 confirm: 47

What do the screens show for `Cc1ccc(NCc2nnc(SCC(=O)N(Cc3ccccc3)C(C)(C)C)o2)c(C)c1`?
NLRP3 yeast inh: inactive; NALP1 yeast inh: inactive; TIM10 inh: 40.5; tim10-1 inh: inactive; tim23-1 inh: inactive; tim10 confirm: inactive

What do the screens show for `ClCc1nc2ccccc2c2ccccc12`?
NLRP3 yeast inh: inactive; NALP1 yeast inh: inactive; TIM10 inh: 41; tim10-1 inh: inactive; tim23-1 inh: inactive; tim10 confirm: 38

How did CC[C@]1(C(=O)OC)[C@H]2C(=O)N(C)C(=O)[C@H]2[C@H]2CN(C)C(=NC)N21 do in these assays?
TIM10 inh: inactive; tim10-1 inh: inactive; tim23-1 inh: inactive

Results for CS(=O)(=O)c1ccc(N2CCN(S(=O)(=O)c3cccs3)CC2)c([N+](=O)[O-])c1 ?
NLRP3 yeast inh: inactive; TIM10 inh: inactive; tim10-1 inh: inactive; tim23-1 inh: inactive

How did O=C(Nc1ccc2oc(-c3ccccc3)nc2c1)c1ccccc1F do in these assays?
NLRP3 yeast inh: inactive; NALP1 yeast inh: inactive; TIM10 inh: 65.2; tim10-1 inh: inactive; tim23-1 inh: inactive; tim10 confirm: 53.8

What do the screens show for `Cc1cc(C)cc(C(=O)NCC(=O)OCC(=O)N2CCN(S(=O)(=O)c3ccc4ccccc4c3)CC2)c1`?
NLRP3 yeast inh: inactive; NALP1 yeast inh: inactive; TIM10 inh: inactive; tim10-1 inh: inactive; tim23-1 inh: inactive

Results for COc1cc(C(=O)Nc2scc(-c3ccc(Br)cc3)c2C(=O)O)cc(OC)c1OC ?
NLRP3 yeast inh: inactive; NALP1 yeast inh: inactive; TIM10 inh: inactive; tim10-1 inh: inactive; tim23-1 inh: inactive

How did O=c1ccc(/C=C/c2ccccc2)nn1Cc1ccc(F)cc1 do in these assays?
NLRP3 yeast inh: inactive; NALP1 yeast inh: inactive; TIM10 inh: inactive; tim10-1 inh: inactive; tim23-1 inh: inactive

Results for CCOC(=O)Cc1csc(NC(=O)c2ccc3c(c2)OCO3)n1 ?
NLRP3 yeast inh: inactive; NALP1 yeast inh: inactive; TIM10 inh: 43; tim10-1 inh: inactive; tim23-1 inh: inactive; tim10 confirm: inactive

What do the screens show for `O=C(Cc1ccccc1[N+](=O)[O-])N1CCc2ccccc2C1`?
NLRP3 yeast inh: inactive; NALP1 yeast inh: inactive; TIM10 inh: inactive; tim10-1 inh: inactive; tim23-1 inh: inactive

How did COc1ccc(CC(=O)N2CCc3ccccc3C2)cc1 do in these assays?
NLRP3 yeast inh: inactive; NALP1 yeast inh: inactive; TIM10 inh: inactive; tim10-1 inh: inactive; tim23-1 inh: inactive

How did S=c1nc(SCc2ccccc2)[nH]c2ccccc12 do in these assays?
NLRP3 yeast inh: inactive; NALP1 yeast inh: inactive; TIM10 inh: 49.4; tim10-1 inh: inactive; tim23-1 inh: inactive; tim10 confirm: 39.5

What do the screens show for `Nc1c(C(=O)Nc2ccc(F)cc2)sc2nc(-c3ccco3)ccc12`?
NLRP3 yeast inh: inactive; NALP1 yeast inh: inactive; TIM10 inh: 49; tim10-1 inh: inactive; tim23-1 inh: inactive; tim10 confirm: 48

What do the screens show for `N#Cc1c(-c2ccccc2)cc(-c2ccccc2)nc1SCCC(=O)O`?
NLRP3 yeast inh: inactive; NALP1 yeast inh: inactive; TIM10 inh: inactive; tim10-1 inh: inactive; tim23-1 inh: inactive
